# Measurements: PubChem BioAssay
# Several values for one entry are separate records, joined by “and”; a condition that tells them apart may be missing. Equal entries are not always repeated. Activity calls are given as the source filed them.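 The calls were made as follows, unless noted: active = normalized viability below 100% at a tested concentration; inactive = the rest.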
# Key:
# [1] = ovarian cancer cell viability with rucaparib, profiling panel, oncology-focused library, rucaparib conditional (AID 1508598); settings: patient-derived ovarian cancer cells, CellTiter-Glo viability, 144 h, stronger effect = lower value
# [2] = target: 6-phosphogluconate dehydrogenase, decarboxylating (Homo sapiens) (UniProt P52209); experiment: 6PGD enzyme inhibitors, primary screen, biochemical, human, recombinant enzyme, NADPH absorbance (AID 1159550;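 active = at least 20% inhibition of 6-phosphogluconate dehydrogenase activity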); settings: recombinant 6PGD, NADPH absorbance 341 nm; at 10 µM; stronger effect = higher value
# Chain of 6-phosphogluconate dehydrogenase, decarboxylating (Homo sapiens) (P52209 whole entry, looked up): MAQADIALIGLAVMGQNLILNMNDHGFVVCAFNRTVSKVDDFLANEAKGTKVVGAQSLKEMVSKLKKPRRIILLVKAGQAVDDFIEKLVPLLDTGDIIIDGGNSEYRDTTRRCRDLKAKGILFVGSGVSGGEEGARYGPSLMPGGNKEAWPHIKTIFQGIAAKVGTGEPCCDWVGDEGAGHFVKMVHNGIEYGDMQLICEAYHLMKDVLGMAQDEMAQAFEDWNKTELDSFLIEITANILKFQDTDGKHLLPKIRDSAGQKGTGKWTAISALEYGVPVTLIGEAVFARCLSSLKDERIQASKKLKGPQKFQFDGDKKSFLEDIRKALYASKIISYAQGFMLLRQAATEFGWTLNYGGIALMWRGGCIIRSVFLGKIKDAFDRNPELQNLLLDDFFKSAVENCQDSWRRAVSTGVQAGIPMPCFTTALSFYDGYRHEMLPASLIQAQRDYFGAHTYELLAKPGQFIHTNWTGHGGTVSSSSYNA
# [3] = differential killing of epithelial or mesenchymal cells, primary screen, imaging, PC-3E GFP, TEM4-18 mCherry, co-culture (AID 1345086;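 active = compounds killing one labelled cell type while sparing the other, by normalised counts and ratio limits, not self-fluorescent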;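 also: cells exposed to compound for 72 h before imaging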;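 as to red/green cell ratio (normalised): normalised mesenchymal count divided by normalised epithelial count so high means epithelial killing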); settings: imaging cell counts, at 1 µM
# [4] = liver-stage malaria parasite growth inhibition, primary screen, cell-based, HepG2, luciferase luminescence, HepG2 viability (AID 624349; in the data active = parasite load remaining mostly below about 12%, no sharp cut-off; inactive = mostly above about 10%;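 also: 100% = mean of DMSO negative control wells on the same plate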); settings: P. berghei liver stage in HepG2, luciferase luminescence, concentration not given here; parasite load remaining: stronger effect = lower value; viability: measured here: HepG2 viability without parasites
# [5] = Cy5 fluorescence interference with SSB-bound oligo, artefact control for HCV NS3 helicase inhibitor project, biochemical, NIH Clinical Collection, E. coli SSB (AID 743268; call rule not given here)
# [6] = tested on: Hepatitis C virus NS3 helicase; experiment: HCV NS3 helicase inhibitors, primary screen, biochemical, fluorescence polarization, NIH Clinical Collection (AID 743270; call rule not given here); settings: NS3 helicase binding to Cy5-dT15 DNA, stronger effect = higher value, concentration not given here
# [7] = target: Single-stranded DNA-binding protein (Escherichia coli (strain K12)) (UniProt P0AGE0); experiment: E. coli SSB displacement from DNA, counter-screen for HCV NS3 helicase inhibitor project, biochemical, fluorescence polarization, NIH Clinical Collection (AID 743271; in the data active = inhibition above about 28%); settings: stronger effect = higher value, concentration not given here
# [8] = fluorescence interference in NS3h assay format, artefact control for HCV NS3 helicase inhibitor project, biochemical, NIH Clinical Collection (AID 743272; call rule not given here;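 also: HCV NS3 helicase with a Cy5 labelled single stranded DNA probe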); settings: fluorescence interference counterscreen, stronger effect = lower value
# [9] = sensitizers of A549 cells to miR-34 induction, primary screen, imaging, A549 dox-inducible miR-34, nuclei and caspase counts (AID 1347080;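 active = compounds whose cell count with miR-34 switched on is under 0.7 times the count with it off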); settings: A549 miR-34 inducible, Hoechst nuclei count, 48 h
# [10] = survival rescue of mitochondrial mutant cells in low glucose, primary screen, MELAS cybrids, Rieske KO mouse fibroblasts, CellTiter-Glo (AID 1508586;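 active = mean z-score across replicates of 1.96 or higher in either the MELAS or the Rieske mutant cell line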;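 also: z relative to plate mean and SD of compound and empty wells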)
# [11] = target: NAD(+) hydrolase SARM1 (Homo sapiens) (UniProt Q6SZW1); experiment: SARM1 TIR NADase inhibitors, cell lysate, NAD-Glo luminescence (AID 1508614;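 active = compound whose remaining NAD level is above about 45 nM, limit read from the data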;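 also: higher remaining NAD means stronger inhibition of SARM1 NADase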); settings: SAM-TIR HEK293T lysate NADase, at 1 µM, stronger effect = higher value
# Chain of NAD(+) hydrolase SARM1 (Homo sapiens) (Q6SZW1 whole entry, looked up, the tested form may be a part): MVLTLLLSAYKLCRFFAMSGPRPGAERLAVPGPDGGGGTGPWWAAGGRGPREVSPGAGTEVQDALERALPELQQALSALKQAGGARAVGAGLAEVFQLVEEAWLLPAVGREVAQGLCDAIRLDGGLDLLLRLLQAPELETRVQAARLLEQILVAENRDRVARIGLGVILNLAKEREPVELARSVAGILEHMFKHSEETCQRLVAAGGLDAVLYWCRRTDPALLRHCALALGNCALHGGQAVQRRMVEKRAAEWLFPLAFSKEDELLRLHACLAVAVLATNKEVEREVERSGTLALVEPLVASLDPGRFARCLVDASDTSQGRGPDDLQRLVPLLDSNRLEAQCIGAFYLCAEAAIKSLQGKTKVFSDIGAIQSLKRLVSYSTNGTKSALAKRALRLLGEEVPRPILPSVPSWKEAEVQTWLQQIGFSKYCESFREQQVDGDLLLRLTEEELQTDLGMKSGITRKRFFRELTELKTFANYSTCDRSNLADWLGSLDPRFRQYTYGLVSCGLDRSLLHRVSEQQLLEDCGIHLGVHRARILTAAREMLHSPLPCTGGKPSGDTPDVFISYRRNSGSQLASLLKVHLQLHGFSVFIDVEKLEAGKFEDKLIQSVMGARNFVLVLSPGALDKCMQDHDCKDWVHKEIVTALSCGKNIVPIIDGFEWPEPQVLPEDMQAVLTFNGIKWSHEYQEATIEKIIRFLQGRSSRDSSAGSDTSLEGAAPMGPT
# [12] = target: Mitogen-activated protein kinase 7 (Homo sapiens) (UniProt Q13164); experiment: ERK5 transactivation activators in reporter cells, primary screen, cell-based, HTS (AID 1508626;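 active = luciferase signal above three times the same-plate solvent-only control wells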;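 also: luciferase driven by Gal4-ERK5 fusion binding five Gal4 sites before minimal TATA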); settings: HeLa Gal4-ERK5 transactivation, 18 h, at 5 µM, stronger effect = higher value
# Chain of Mitogen-activated protein kinase 7 (Homo sapiens) (Q13164 whole entry, looked up, the tested form may be a part): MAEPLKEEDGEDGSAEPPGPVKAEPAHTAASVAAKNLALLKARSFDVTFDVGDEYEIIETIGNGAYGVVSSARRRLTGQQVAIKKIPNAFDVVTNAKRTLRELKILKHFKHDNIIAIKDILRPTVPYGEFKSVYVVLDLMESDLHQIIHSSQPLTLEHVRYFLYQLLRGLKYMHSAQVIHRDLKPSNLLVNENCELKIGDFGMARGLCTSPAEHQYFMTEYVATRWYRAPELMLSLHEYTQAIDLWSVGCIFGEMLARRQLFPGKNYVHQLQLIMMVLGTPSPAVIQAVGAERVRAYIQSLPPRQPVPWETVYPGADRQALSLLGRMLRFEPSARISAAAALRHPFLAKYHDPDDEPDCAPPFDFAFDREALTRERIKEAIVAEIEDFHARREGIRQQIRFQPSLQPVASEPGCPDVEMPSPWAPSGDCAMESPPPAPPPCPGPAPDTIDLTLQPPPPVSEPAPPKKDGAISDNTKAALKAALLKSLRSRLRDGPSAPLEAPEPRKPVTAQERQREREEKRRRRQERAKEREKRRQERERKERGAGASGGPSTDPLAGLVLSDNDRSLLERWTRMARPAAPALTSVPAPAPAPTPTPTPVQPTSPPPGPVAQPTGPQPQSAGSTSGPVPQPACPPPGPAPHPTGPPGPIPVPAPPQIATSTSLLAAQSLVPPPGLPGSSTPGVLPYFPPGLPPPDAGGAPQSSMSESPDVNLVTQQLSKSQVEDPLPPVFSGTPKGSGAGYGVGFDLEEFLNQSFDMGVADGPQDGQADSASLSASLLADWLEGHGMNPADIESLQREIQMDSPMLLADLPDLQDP
# [13] = viability rescue of complex I mutant cybrids, primary screen, cell-based, galactose medium, ATP luminescence (AID 1645843;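 active = z-score of at least 1.8 in each of two replicates, scored against plate mean and spread of sample wells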;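 also: positive z means more ATP and so rescue of galactose-driven cybrid death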); settings: complex I mutant cybrid cells, 72 h, stronger effect = higher value
# F380Y = experiment: modulators of BK channel variants, profiling panel, selectivity assay, cell-based, U2OS BacMam, thallium flux, beta subunits (AID 1259406;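 active = thallium flux through the channel raised or lowered by more than 3 SD from vehicle-only wells, actives on both sides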;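 also: initial slope of Thallos dye fluorescence rise after thallium is added; log ratio against the mean of 0.3% DMSO vehicle wells on the same plate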); settings: at 30 µM
# F380Y/beta2Delta = experiment: as above; settings: at 30 µM
# [14] = target: Calcium-activated potassium channel subunit alpha-1 (Homo sapiens) + Leucine-rich repeat-containing protein 26 (Homo sapiens) (UniProt Q12791+Q2I0M4); experiment: as above; settings: F380Y/Slo1WT/gamma1, at 30 µM
# Chain of Calcium-activated potassium channel subunit alpha-1 (Homo sapiens) + Leucine-rich repeat-containing protein 26 (Homo sapiens) (Q2I0M4 whole entry, looked up, one chain of several): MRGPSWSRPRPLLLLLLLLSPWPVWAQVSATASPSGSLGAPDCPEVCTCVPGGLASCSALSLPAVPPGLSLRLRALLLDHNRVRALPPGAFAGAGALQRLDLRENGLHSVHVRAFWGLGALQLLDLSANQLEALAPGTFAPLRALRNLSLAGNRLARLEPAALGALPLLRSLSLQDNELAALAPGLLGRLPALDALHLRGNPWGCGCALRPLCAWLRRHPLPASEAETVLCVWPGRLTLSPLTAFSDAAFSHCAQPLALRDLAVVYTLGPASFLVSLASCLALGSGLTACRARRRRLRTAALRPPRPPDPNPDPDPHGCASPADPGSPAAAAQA
# R275C = experiment: as above; settings: at 30 µM
# R275C/beta1 = experiment: as above; settings: at 30 µM
# R275C/beta2Delta = experiment: as above; settings: at 30 µM
smiles,measurement,setting,value
CCc1ccc(CCOc2ccc(CC3SC(=O)NC3=O)cc2)nc1 (stereo not drawn),viability,"[1]; at 0.000305 µM, OCI-C5x cells, with rucaparib 10 µM, 100% = cells with rucaparib alone",119% (inactive)
same,viability,"[1]; at 0.000305 µM, OCI-C5x cells, without rucaparib",118% (inactive)
same,viability,"[1]; at 0.000305 µM, OCI-P5x cells, with rucaparib 20 µM, 100% = cells with rucaparib alone",88.4% (active)
same,viability,"[1]; at 0.000305 µM, OCI-P5x cells, without rucaparib",95.9% (active)
same,viability,"[1]; at 0.00122 µM, OCI-C5x cells, with rucaparib 10 µM, 100% = cells with rucaparib alone",120% (inactive)
same,viability,"[1]; at 0.00122 µM, OCI-C5x cells, without rucaparib",116% (inactive)
same,viability,"[1]; at 0.00122 µM, OCI-P5x cells, with rucaparib 20 µM, 100% = cells with rucaparib alone",97.3% (active)
same,viability,"[1]; at 0.00122 µM, OCI-P5x cells, without rucaparib",100% (inactive)
same,viability,"[1]; at 0.00488 µM, OCI-C5x cells, with rucaparib 10 µM, 100% = cells with rucaparib alone",108% (inactive)
same,viability,"[1]; at 0.00488 µM, OCI-C5x cells, without rucaparib",126% (inactive)
same,viability,"[1]; at 0.00488 µM, OCI-P5x cells, with rucaparib 20 µM, 100% = cells with rucaparib alone",102% (inactive)
same,viability,"[1]; at 0.00488 µM, OCI-P5x cells, without rucaparib",105% (inactive)
same,viability,"[1]; at 0.0195 µM, OCI-C5x cells, with rucaparib 10 µM, 100% = cells with rucaparib alone",120% (inactive)
same,viability,"[1]; at 0.0195 µM, OCI-C5x cells, without rucaparib",126% (inactive)
same,viability,"[1]; at 0.0195 µM, OCI-P5x cells, with rucaparib 20 µM, 100% = cells with rucaparib alone",105% (inactive)
same,viability,"[1]; at 0.0195 µM, OCI-P5x cells, without rucaparib",104% (inactive)
same,viability,"[1]; at 0.0781 µM, OCI-C5x cells, with rucaparib 10 µM, 100% = cells with rucaparib alone",124% (inactive)
same,viability,"[1]; at 0.0781 µM, OCI-C5x cells, without rucaparib",113% (inactive)
same,viability,"[1]; at 0.0781 µM, OCI-P5x cells, with rucaparib 20 µM, 100% = cells with rucaparib alone",101% (inactive)
same,viability,"[1]; at 0.0781 µM, OCI-P5x cells, without rucaparib",110% (inactive)
same,viability,"[1]; at 0.313 µM, OCI-C5x cells, with rucaparib 10 µM, 100% = cells with rucaparib alone",105% (inactive)
same,viability,"[1]; at 0.313 µM, OCI-C5x cells, without rucaparib",115% (inactive)
same,viability,"[1]; at 0.313 µM, OCI-P5x cells, with rucaparib 20 µM, 100% = cells with rucaparib alone",103% (inactive)
same,viability,"[1]; at 0.313 µM, OCI-P5x cells, without rucaparib",113% (inactive)
same,viability,"[1]; at 1.25 µM, OCI-C5x cells, with rucaparib 10 µM, 100% = cells with rucaparib alone",111% (inactive)
same,viability,"[1]; at 1.25 µM, OCI-C5x cells, without rucaparib",123% (inactive)
same,viability,"[1]; at 1.25 µM, OCI-P5x cells, with rucaparib 20 µM, 100% = cells with rucaparib alone",104% (inactive)
same,viability,"[1]; at 1.25 µM, OCI-P5x cells, without rucaparib",118% (inactive)
same,viability,"[1]; at 5 µM, OCI-C5x cells, with rucaparib 10 µM, 100% = cells with rucaparib alone",105% (inactive)
same,viability,"[1]; at 5 µM, OCI-C5x cells, without rucaparib",123% (inactive)
same,viability,"[1]; at 5 µM, OCI-P5x cells, with rucaparib 20 µM, 100% = cells with rucaparib alone",103% (inactive)
same,viability,"[1]; at 5 µM, OCI-P5x cells, without rucaparib",111% (inactive)
COc1cc(OC)c2c(OC)c(-c3ccc4c(c3)OCO4)c(=O)oc2c1,inhibition,[2],-4.99% (inactive)
same,red/green cell ratio (normalised),"[3]; actives lie on both sides, counts scaled to control wells, 1 = unselective",1.02 (inactive)
same,normalised cell number,[3]; measured here: epithelial PC-3E GFP cell survival,0.92
same,normalised cell number,[3]; measured here: mesenchymal TEM4-18 mCherry cell survival,0.94
CC(=O)OCC(=O)[C@@]1(O)CC[C@H]2[C@@H]3CCC4=CC(=O)CC[C@]4(C)[C@H]3[C@@H](O)C[C@@]21C,parasite load remaining,[4],82.4% (inactive) and 26% (inactive)
same,viability,[4],130% and 68%
same,fluorescence ratio,[5],0.96 (inactive)
same,inhibition,[6],-0.45% (inactive)
same,inhibition,[7],1.81% (inactive)
same,fluorescence ratio,[8],0.96 (inactive)
same,inhibition,[2],8.37% (inactive)
same,fold change,"[9]; stronger effect = lower value, cell number ratio, induced over uninduced",0.933 (inactive) and 0.77 (inactive)
same,fold change,[9]; measured here: relative caspase fold change +Dox/-Dox,0.523 and 1.29
same,cell count,"[9]; measured here: total cells with miR-34 induction, stronger effect = lower value",7330 and 6560
same,cell count,[9]; measured here: total cells without miR-34 induction,7860 and 8520
same,z-score,"[10]; MELAS cybrid survival, CellTiter-Glo 48 h, stronger effect = higher value",0.499 (inactive) and 0.396 (inactive)
same,z-score,"[10]; Rieske KO mouse fibroblast survival, CellTiter-Glo 72 h",0.874 and 1.08
same,remaining NAD,[11],10 nM (inactive)
same,luciferase signal,[12],36 AU (inactive)
same,z-score,[13],-0.03 (inactive) and 0.39 (inactive)
same,log fold change Tl+ flux,F380Y,-0.0118 (inactive)
same,log fold change Tl+ flux,F380Y/beta2Delta,0.0163 (inactive)
same,log fold change Tl+ flux,[14],0.0135 (inactive)
same,log fold change Tl+ flux,R275C,-0.0512 (inactive)
same,log fold change Tl+ flux,R275C/beta1,-0.0363 (inactive)
same,log fold change Tl+ flux,R275C/beta2Delta,-0.0239 (inactive)
